Where a name gives a salt, the structure may show the parent alone.
system: Danio rerio larvae Tg(actc1b:ZsGreen-LC3), 3 dpf; assay: LC3 puncta relative area vs vehicle, with NH4Cl (autophagic flux) (log2 fold change); higher = more autophagy; conditions: 10 µM; treatment time 16 h; NH4Cl: + 100 mM, 4 h
Procedure: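 Transgenic Tg(actc1b:ZsGreen-map1lc3) zebrafish larvae (2 dpf) were treated for 16 h with Tocris library compounds at 10 µM (n = 12 larvae per compound). Skeletal-muscle LC3 puncta area relative to body area was measured by high-content confocal imaging before and after 4 h of 100 mM NH4Cl (autophagic flux), normalised to vehicle (DMSO), and reported as log2 fold change.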

Row | SMILES | LC3 puncta (log2)
1 | CN1CCC(=C2c3ccccc3CC(=O)c3sccc32)CC1 [Ketotifen fumarate] | 0.874
2 | CC(=O)NCC(=O)N[C@H](CCC(=O)O)C(=O)O [N-Acetylglycyl-D-glutamic acid] | 0.237
3 | O=c1nc2ccccc2c2n1CC(CN1CCN(c3ccccc3)CC1)N2 (stereo not given) | 0.259
4 | c1ccc2sc(N3CCN(Cc4ccc5c(c4)OCO5)CC3)nc2c1 [2-[1-(4-Piperonyl)piperazinyl]benzothiazole] | 0.593
5 | C=C1C(=O)O[C@H]2[C@H]1CC/C(C)=C/CC[C@@]1(C)O[C@@H]21 [Parthenolide] | 0.46
6 | CCN(CC)CCOCCOC(=O)C1(c2ccccc2)CCCC1 [Carbetapentane citrate] | 0.392
7 | O=C(/C=C/c1ccc(O)c(O)c1)O[C@H](Cc1ccc(O)c(O)c1)C(=O)O [Rosmarinic acid] | 0.0251
8 | O=C(OCCN1CCCCC1)c1c[nH]c2ccccc12 | 0.6
9 | NC(=O)CCCCn1ccc(NC(N)=NCC(F)(F)F)n1 | 0.72
10 | Cc1noc(NS(=O)(=O)c2ccc(N)cc2)c1C [Sulfisoxazole] | 0.483
11 | c1ccc2oc(C3=NCCN3)cc2c1 [2-BFI hydrochloride] | -0.32
12 | O=S(=O)(c1cccc2c(Cl)cccc12)N1CCCNCC1 [ML 9 hydrochloride] | 0.383
13 | CCN(CC)CCOC(=O)C1(c2ccc([N+](=O)[O-])cc2)CCCC1 [Nitrocaramiphen hydrochloride] | 0.825
14 | Cc1ccc(OCC(O)C(C)NC(C)C)c2c1CCC2 (stereo not given) [ICI 118,551 hydrochloride] | 0.592
15 | O=C(O)c1cc(=O)c2ccccc2[nH]1 [Kynurenic acid] | -0.156
16 | CNCCCCOc1ccccc1Cc1ccccc1 [Bifemelane] | 0.532
17 | CCOC(=O)C1=C[C@]2(CC)CCCN3CCc4c(n1c1ccccc41)[C@@H]32 [Vinpocetine] | 1
18 | COc1cc2c(CCNC(C)=O)c[nH]c2cc1Cl [6-Chloromelatonin] | 0.198
19 | COc1ccc2[nH]c(-c3ccccc3)c(CCNC(C)=O)c2c1 [2-Phenylmelatonin] | 0.594
20 | COc1cc2nc(N3CCN(C(=O)c4ccco4)CC3)nc(N)c2cc1OC [Prazosin hydrochloride] | 0.478

Row | SMILES | LC3 puncta (log2)
21 | CSc1ccc2c(c1)C(N1CCN(C)CC1)Cc1ccccc1S2 (stereo not given) [Methiothepin maleate] | -0.129
22 | O=C(O)CC/C=C\C[C@H]1CO[C@@H](c2ccccc2Cl)O[C@H]1c1ccccc1O | -0.012
23 | CC1=C(/C=C/C(C)=C/C=C/C(C)=C/C(=O)O)C(C)(C)CCC1 [Retinoic acid] | 1.64
24 | N[C@@H](C(=O)O)c1ccc(O)c(C(=O)O)c1 [(R)-3-Carboxy-4-hydroxyphenylglycine] | 0.421
25 | CN(C)CCCSC(=N)N [Dimaprit dihydrochloride] | 0.561
26 | CCc1nc(N)nc(N)c1-c1ccc(Cl)cc1 [Pyrimethamine] | 0.578
27 | CC(=O)N[C@@H](CC(=O)N[C@@H](CCC(=O)O)C(=O)O)C(=O)O [Spaglumic acid] | 0.103
28 | O=C(O)c1cccnc1C(=O)O [Quinolinic acid] | 0.453
29 | c1ccc2nc(C3=NCCN3)cnc2c1 [BU 239 hydrochloride] | 0.0532
30 | COCCOC(=O)C1=C(C)NC(C)=C(C(=O)OC(C)C)C1c1cccc([N+](=O)[O-])c1 (stereo not given) [Nimodipine] | 0.885
31 | O=C(NCCN1CCCCC1)c1ccc(I)cc1 [N-[2-(Piperidinylamino)ethyl]-4-iodobenzamide] | 0.448
32 | O=[N+]([O-])c1cccc2c(Br)[nH]nc12 [3-Bromo-7-nitroindazole] | 0.697
33 | O=C(NCCCN1CCCCCC1)C(c1ccccc1)C1CCCCC1 (stereo not given) | -0.114
34 | COc1ccccc1N1CCN(CCCCN2C(=O)c3ccccc3C2=O)CC1 [NAN-190 hydrobromide] | 0.496
35 | CC(C)NCC(O)COc1cccc2ccccc12 (stereo not given) [Propranolol hydrochloride] | 1.08
36 | CC(C(O)c1ccc(O)cc1)N1CCC(Cc2ccccc2)CC1 (stereo not given) [Ifenprodil hemitartrate] | 0.445
37 | CC(=O)N1CCN(C)CC1 [1-Acetyl-4-methylpiperazine hydrochloride] | 0.372
38 | CC1=NN(c2ccccc2)C(=O)C1 [Edaravone] | 0.405
39 | N=C(N)SCCc1c[nH]cn1 [Imetit dihydrobromide] | 0.713
40 | CN1CCN(C2=Cc3ccccc3Oc3ccc(Cl)cc32)CC1 | 0.934
